# PubChem BioAssay AID488841 (Sanford-Burnham Center for Chemical Genomics, 2010)
# About 380 (27%) of roughly 1,400 compounds were called active. This is one part of the list. Unmarked numbers belong to inactive results.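 The calls were made as follows: active = mean inhibition above 50% across duplicate retests at 10 µM; inactive = the rest.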
# Assay: yeast NALP1 reporter signal suppression – S. cerevisiae, luminescence, single concentration, NALP1 inhibitor project, confirmation (AID 488841);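 also: plate controls were DMSO in galactose medium for no effect and cells in plain SD medium for full effect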
# Conditions: S. cerevisiae NALP1/ASC/Caspase-1 reporter, beta-gal luminescence; at 10 µM; active compounds read high
row,Structure (SMILES),inhibition
1,CCOc1ccc(NC(=O)/C=C/c2ccccc2)c([N+](=O)[O-])c1,31.1%
2,CCOC(=O)N1CCN(CC(O)COc2ccccc2C(C)(C)C)CC1 (stereo not given),42.4%
3,Cc1[nH]n(-c2ccccc2)c(=O)c1C(C[N+](=O)[O-])c1ccc(Cl)cc1 (stereo not given),77.5% (active)
4,O=[N+]([O-])c1cccc(CNc2ccc3c(c2)CCC3)c1,52.9% (active)
5,COC(=O)N/N=C(\C)c1ccc2ccccc2c1OC(F)F,55.9% (active)
6,O=C(c1ccccc1)c1ccc(OCC(O)CNC2CCCc3ccccc32)cc1 (stereo not given),32.6%
7,CCC(C)NCCOc1cccc(Br)c1 (stereo not given),26.1%
8,Cc1[nH][nH]c(=O)c1C(c1ccc(-c2ccc(Cl)c(Cl)c2)o1)c1c(C)[nH][nH]c1=O,24.6%
9,N#Cc1ccc(Oc2nc(Nc3ccc(F)cc3)nc(N3CCCC3)n2)cc1,29.6%
10,c1ccc(Nc2ccccn2)cc1,27.3%
11,CS(=O)(=O)N1CCC(C(=O)Nc2ccc3c(c2)OCO3)CC1,30.6%
12,O=[N+]([O-])c1ccc2nc(-c3ccccn3)[nH]c2c1,47.6%
13,CCn1c(C)[n+](CC(O)COCC2CC=CCC2)c2ccccc21 (stereo not given),40%
14,C/C(=N\N(C)C)C1=C(O)c2ccccc2C1=O,29.9%
15,CCN1CCN(Cc2cccc(Oc3ccccc3)c2)CC1,34.3%
16,COc1ccnc(N2CCN(c3ccccc3)CC2)c1C#N,53.9% (active)
17,Cc1noc2ncc(C(=O)c3cc(F)ccc3O)cc12,17.8%
18,Cn1ncc(S(=O)(=O)Cc2ccccc2)c(Cl)c1=O,21.1%
19,O=P(CCCCCCCCCP(=O)(c1ccccc1)c1ccccc1)(c1ccccc1)c1ccccc1,39%
20,CCOC(=O)Nc1ccc2c(C)cc(=O)oc2c1,41.3%
21,CCC(C)NC(=O)c1cc2cc3ccc(OC)cc3nc2s1 (stereo not given),54.9% (active)
22,O=S(=O)(Nc1ccncc1Cl)c1ccccc1,27.6%
23,COc1ccc(CCN(C)C2CC(=O)N(c3ccccc3)C2=O)cc1OC (stereo not given),45%
24,CC1CCCCN1S(=O)(=O)c1cnc(Cl)c(Br)c1 (stereo not given),68.1% (active)
25,CCn1c2ccccc2c2cc(NC(=O)c3ccc(C)c([N+](=O)[O-])c3)ccc21,42.1%
26,CN1CCN(C2=C(Cl)C(=O)C(c3cnc(N4CCCCC4)s3)=C(Cl)C2=O)CC1,29.9%
27,CC1CCN(C(=O)/C=C/c2ccc(C(C)(C)C)cc2)CC1,54.6% (active)

row,Structure (SMILES),inhibition
1,O=C(COc1ccc(Cl)cc1)Nc1ccc2c(c1)CCC2,39.6%
2,Nc1nc(-c2ccc(Oc3ccccc3)cc2)cs1,98.5% (active)
3,c1ccc(-c2noc(-c3ccccc3-c3ccccc3)n2)cc1,23.8%
4,CCCCNC(=O)Nc1cc(C)on1,23.2%
5,COc1ccc(OC)c(/C=c2\sc3nc(-c4cccs4)nn3c2=O)c1,28.1%
6,COc1ccc(C2SCC(=O)N2CCCN(C)C)cc1 (stereo not given),35%
7,O=C(Cc1cccs1)Nc1nc(-c2ccc(F)cc2F)cs1,71.6% (active)
8,Cn1c(SCC(=O)NC(c2ccccc2)c2ccccc2)nnc1-c1cccs1,34%
9,C(=C\c1nc(N2CCCC2)c2ccccc2n1)/c1ccccc1,78.1% (active)
10,COc1cc(/C=C(\NC(C)=O)C(=O)Nc2cccc(O)c2)ccc1OC(C)=O,28.1%
11,Cc1cccc2sc(N(CCCN(C)C)C(=O)CCS(=O)(=O)c3ccccc3)nc12,69.6% (active)
12,Cc1cc(C)c(S(=O)(=O)Nc2ccc(OCC(=O)O)cc2)c(C)c1,27.6%
13,CCCCCCOc1ccc(N2C(=O)CC(N3CCC(C(=O)OCC)CC3)C2=O)cc1 (stereo not given),21.6%
14,CN(C)/C=N/n1cnc2ccccc2c1=O,23.6%
15,CC(C)CC(=O)N1CCN(c2ccc([N+](=O)[O-])cc2Cl)CC1,37.5%
16,Oc1c(Cl)cc(Cl)c(Cl)c1Cc1c(O)c(Cl)cc(Cl)c1Cl,99.9% (active)
17,NS(=O)(=O)c1ccc(NC(=O)COC(=O)c2cn(-c3ccccc3)nc2-c2ccc(F)cc2)cc1,18.7%
18,O=c1ncn(-c2cccc(F)c2)c2ncccc12,37.1%
19,COc1ccc(OC)c(NC(=O)c2sc3nc(Cc4ccccc4)cc(C(F)(F)F)c3c2N)c1,23.5%
20,CC1=CC2=NC(=O)/C(=C\c3cccn3CCOc3cccc(C)c3)C(=N)N2O1,76.5% (active)
21,CCCc1cc(C(=O)Nc2c(C)n(C)n(-c3ccccc3)c2=O)no1,23.7%
22,O=C(c1ccc(Cl)c([N+](=O)[O-])c1)N(c1ccccn1)c1ccccn1,24.1%
23,CCOC(=O)/C(=N\Nc1ccc(Cl)cc1)c1csc(Nc2ccccc2)n1,27.4%
24,COCCCNCCOc1ccc(C(C)(C)c2ccccc2)cc1,57.4% (active)
25,CN(C)c1ccc(N/C=C/C(=O)c2ccccc2)cc1,35.4%
26,CCOc1ccccc1C1CC(=O)NC(SCC(=O)Nc2nccs2)=C1C#N (stereo not given),10.4%
27,CCCCCC(=O)Nc1ccc2oc(-c3cccnc3)nc2c1,44.2%

row,Structure (SMILES),inhibition
1,CCOC(=O)c1c(C)n(C)c2ccc(OC)c(NC(=O)CN3CCN(C4CCCCC4)CC3)c12,23.2%
2,Cc1ccc(CSCCNC(=O)CSCc2ccc([N+](=O)[O-])cc2)cc1,59.9% (active)
3,O=C(CN1CCSC1=NCc1ccccc1)c1ccc(Cl)c(Cl)c1,52.2% (active)
4,CCOC(=O)c1ccc(N2CCOCC2)c(NC(=O)COCC(=O)O)c1,16.1%
5,CCSc1nnc(NC(=O)c2ccccc2)s1,83.2% (active)
6,O=C(Nc1ccccc1)Nc1ccc(Br)cc1F,50.3% (active)
7,O=C(Nc1ccc(F)cc1)c1cccnc1N1CCCCC1,34.8%
8,CS(=O)(=O)n1nc(-c2ccc(Cl)cc2)nc1SCc1ccccc1,36.2%
9,CCN(CCO)Cc1csc2ccc(Br)cc12,41%
10,CC(=O)n1cc(-c2ccncc2)c2ccccc21,46.6%
11,Cc1cs/c(=N\N=C\c2ccccc2)n1Cc1ccco1,32.1%
12,Cc1nnc(-c2ccccc2)o1,31.1%
13,COc1ccc2cc(/C=N/O)c(Cl)nc2c1,46.1%
14,COc1ccccc1OCC(=O)NCCSCc1ccc(Cl)cc1,56.6% (active)
15,CC(C)(C)C1=CC(=O)C(=O)C(C(C)(C)C)=C1,20%
16,COc1ccccc1N1C(=O)C2CCC(c3ccccc3)CC2C1=O (stereo not given),40.1%
17,O=C1c2ccccc2C(O)N1c1cccnc1 (stereo not given),27.9%
18,CCOc1cc(/C=N/NC(=O)c2nn(C)cc2Br)ccc1OCc1ccccc1Cl,20.8%
19,Cc1ccc(F)cc1NCC(=O)Nc1ccc(Br)cc1,47.6%
20,Cc1cc(Cl)c(OCCCn2ccnc2)c(Br)c1,38.1%
21,Cc1cccc(NCc2nc3ccccc3n2C)c1,66% (active)
22,COc1ccc(-c2cn3cccnc3n2)cc1Br,78.5% (active)
23,O=C(NC1=NCCS1)c1ccc(Cl)s1,42.9%
24,O=C(/C=C/Sc1ccccc1)c1ccc(Cl)cc1,38.4%
25,CCN1CCN(C(=S)Nc2ccc(Cl)c(Cl)c2)CC1,37%
26,CC(=O)c1ccc(NC(=O)/C=C/c2ccc(C)cc2)cc1,48.6%
27,NNC(=S)NCc1cccnc1,24.5%

row,Structure (SMILES),inhibition
1,C=C(C)C(=O)Nc1nnc(-c2cccs2)s1,55.5% (active)
2,CC(C)C(=O)N(Cc1ccccc1)c1ccccn1,19.8%
3,C=C(C)C1Cc2c(C)nn(-c3ccccn3)c2C1 (stereo not given),2.3%
4,CN1CCN(S(=O)(=O)c2ccc(Br)c3nsnc23)CC1,19.9%
5,COc1ccc(N2CCN(CCNC(=O)Nc3ccc(Cl)cc3)CC2)cc1,22.3%
6,CCOC(=O)C1CCN(C(=O)c2cc3cc4cc(OC)ccc4nc3o2)CC1,45.9%
7,CCCCOc1ccccc1NC(=O)c1ccco1,34.8%
8,Cc1ccc(S(=O)(=O)c2nc(Nc3ccccc3)sc2Cl)cc1,55.3% (active)
9,CCOC(=O)c1c(C(F)(F)C(F)(F)C(F)(F)C(F)(F)F)n[nH]c1C,30%
10,COC(=O)/C=C\C(=O)Nc1cccc([N+](=O)[O-])c1,51.5% (active)
11,Cc1ccc(/C=C/C(=O)NCc2ccc3c(c2)OCO3)o1,36%
12,Cc1ccc(C(=O)O)cc1N=Cc1cc(Br)cc(Br)c1O,59% (active)
13,CCCCCCCCCCCCCCCCn1cc[n+](C)c1,84.8% (active)
14,O=C1CN(c2nnnn2-c2ccccc2)CCN1,35%
15,OCCCN=c1cc(-c2ccccc2)oc2ccc(Cl)cc12,43.6%
16,COc1ccccc1OCC(=O)NCCSCc1ccccc1Cl,55.5% (active)
17,CC(C)CC(=O)/C(=C\c1ccc(Cl)cc1Cl)n1cncn1,100% (active)
18,N/C(Cc1cccs1)=N\OC(=O)COc1ccccc1Cl,45.7%
19,Cc1nc(N)sc1N=Nc1ccc(Br)cc1,50.6% (active)
20,O=C(N/N=C/c1ccc2nccnc2c1)c1ccccc1O,25.7%
21,O=C(Nc1ccc2c(c1)CCC2)c1ccccc1,73.4% (active)
22,CC1(C)Cc2c(c(N3CCOCC3)nc3sc4c(NCCN5CCOCC5)nnnc4c23)CS1,27.2%
23,CC(C)C(=O)Nc1ccc(Nc2ccccc2)cc1,58.4% (active)
24,O=C(c1ccc(F)cc1)c1cn(Cc2ccc(F)cc2)c2cc3c(cc2c1=O)OCCO3,26.4%
